Measurements from PubChem BioAssay (NCATS).
Records with an inconclusive call do not appear. Calls of active or inactive are those of the source. Calls follow the shape of the full dose curve.

experiment: Primary qHTS to identify inhibitors of SARS-CoV-2 cell entry (AID 1645846); details: SARS-CoV-2 pseudovirus cell entry assay, luminescence; activity change, negative = inhibition: at 57.1 µM (top of the series) unless noted; also: nearly all actives have a fitted effect of over 45% in size
Summary of the method: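 Luminescence readout (Bright-Glo luciferase) 48 h after pseudoparticle addition. HEK293-ACE2 cells, 1500/well; compound pre-incubation 1 h; Normalized to spike PP and bald PP.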
Potency is read from the fitted curve at half-maximal effect.

| Structure (SMILES) | Potency | activity change, negative = inhibition |
| --- | --- | --- |
| C=C1CC[C@@H]2[C@](C)(CO)[C@H](O)CC[C@@]2(C)[C@@H]1C/C=C1/C(=O)OC[C@H]1O | 25.1 µM (active) |  |
| O=C(CCCCCCC(=O)N/N=C/c1ccc(N(c2ccccc2)c2ccccc2)cc1)NO | 3.16 µM (active) |  |
| CC(C)(CO)n1cc(C(=O)c2cncc(NC(=O)Cc3ccc(Cl)cn3)c2)c2cnc(N)nc21 | inactive |  |
| CC(C)OC(=O)[C@H](C)N[P@](=O)(OC[C@H]1O[C@@H](n2ccc(=O)[nH]c2=O)[C@](C)(F)[C@@H]1O)Oc1ccccc1 |  | -40% |
| CCCc1cc(C(=O)N[C@H](Cc2ccc(-c3cccc(OC(F)(F)F)c3)nc2)C(=O)N[C@@H]2CCNC2)sc1C | 31.6 µM (active) |  |
| COc1cc(OCc2cccc(-c3ccccc3)c2C)cc(OC)c1CN1CCCC[C@H]1C(=O)O |  | -88.4% |
| COc1cc(OC)c(/C=C/S(=O)(=O)Cc2ccc(OC)c(NCC(=O)O)c2)c(OC)c1 |  | -75.7% |
| CCC(=C/[C@H](C)C/C=C/C(C)=C/[C@@H](C)C(=O)[C@@H](C)[C@H](O)[C@@H](C)C/C(C)=C/C(=O)O)/C=C/[C@@H]1OC(=O)C=C[C@@H]1C |  | -94.2% |
| CCNCCS(=O)(=O)NC[C@@]1(c2ccccc2)SC(NC(=O)C(C)(C)C)=NN1C(=O)C(C)(C)C |  | -77.9% |
| FC(F)(F)c1ccc(/C=C/c2nc(COc3ccc(CCCCn4ccnn4)cc3)co2)cc1 |  | -95.9% |
| Nc1nc(OC(c2ccc(-c3cccc(F)c3)cc2)C(F)(F)F)cc(-c2ccc(C[C@@H](N)C(=O)O)cc2)n1 (some centres not stated) | inactive |  |
| CC(C)=CCC[C@](C)(O[C@@H]1O[C@H](CO[C@@H]2O[C@H](CO)[C@@H](O)[C@H](O)[C@H]2O)[C@@H](O)[C@H](O)[C@H]1O)[C@H]1CC[C@]2(C)[C@@H]1[C@H](O)C[C@@H]1[C@@]3(C)CC[C@H](O[C@@H]4O[C@H](CO)[C@@H](O)[C@H](O)[C@H]4O[C@@H]4O[C@H](CO)[C@@H](O)[C@H](O)[C@H]4O)C(C)(C)[C@@H]3CC[C@]12C |  | -3.97% [at 27.1 µM] |
